Source: PubChem BioAssay (EPA / NIEHS)
Activity calls are given as the source filed them. The calls were made as follows: active = hit-call score of the fitted dose curve at least 0.9, where 1 is the maximum; inactive = score below 0.9.

How the values were obtained:
Conditions in all cases: mRNA level, 48 h; actives raise or lower the signal
CYP4A11 (gene 1579) = experiment: LTEA_HepaRG_CYP4A11: Life Technologies and Expression Analysis (LTEA) Assay for CYP4A11 using HepaRG (AID 2283486)
How it was run: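 Differentiated HepaRG cells, serum-free induction medium, exposed 48 h in duplicate to 8-point half-log series from 100 uM in 0.5% DMSO. CYP4A11 mRNA measured by qRT-PCR, normalized to ACTB, GAPDH, POLR2A; bidirectional fit versus DMSO.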

[1] = read-out: Cytochrome P450 3A4 (Homo sapiens) (UniProt P08684); experiment: LTEA_HepaRG_CYP3A4: Life Technologies and Expression Analysis (LTEA) Assay for CYP3A4 using HepaRG (AID 2283487)
How it was run: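 Differentiated HepaRG cells in serum-free induction medium exposed in duplicate for 48 h to 8 half-log concentrations up to 100 uM in 0.5% DMSO. CYP3A4 mRNA measured by qRT-PCR normalized to ACTB, GAPDH and POLR2A; bidirectional fit versus DMSO.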

[2] = read-out: DNA damage-inducible transcript 3 (DDIT3), DDIT3 (gene 1649); experiment: LTEA_HepaRG_DDIT3: Life Technologies and Expression Analysis (LTEA) Assay for DNA damage-inducible transcript 3 (DDIT3) using HepaRG (AID 2283488)
How it was run: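 HepaRG plated 48 h, switched to serum-free induction medium, dosed 48 h (100 uM top, half-log, 8 pts, 0.5% DMSO, n=2); RNA isolated; DDIT3 by qRT-PCR; bidirectional curve fit vs DMSO.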

[3] = read-out: Pro-epidermal growth factor (Homo sapiens) (UniProt P01133); experiment: LTEA_HepaRG_EGF: Life Technologies and Expression Analysis (LTEA) Assay for Epidermal growth factor (EGF) using HepaRG (AID 2283489)
How it was run: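 Differentiated human HepaRG cells, plated 48 h then switched to serum-free induction medium, were exposed for 48 h to test chemicals (8-point half-log series, top 100 uM, 0.5% DMSO). EGF mRNA was quantified by qRT-PCR, normalized to ACTB, GAPDH, POLR2A.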

[4] = read-out: Early growth response protein 1 (EGR1) transcription factor, EGR1 (gene 1958); experiment: LTEA_HepaRG_EGR1: Life Technologies and Expression Analysis (LTEA) Assay for Early growth response protein 1 (EGR1) transcription factor using HepaRG (AID 2283490)
How it was run: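 Differentiated human HepaRG cells in serum-free induction medium were exposed in duplicate for 48 h to eight concentrations (top 100 uM, half-log steps) in 0.5% DMSO. EGR1 mRNA was quantified by qRT-PCR, normalized to ACTB, GAPDH and POLR2A, and fitted bidirectionally versus DMSO.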

[5] = read-out: Ezrin (EZR), EZR (gene 7430); experiment: LTEA_HepaRG_EZR: Life Technologies and Expression Analysis (LTEA) Assay for Ezrin (EZR) using HepaRG (AID 2283491)
How it was run: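 Differentiated human HepaRG cells, 48 h after plating, were exposed in serum-free induction medium for 48 hours to eight half-log concentrations up to 100 uM in 0.5% DMSO. EZR mRNA was measured by TaqMan qRT-PCR, normalized to ACTB, GAPDH and POLR2A, and fitted bidirectionally against DMSO.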

[6] = read-out: Cytochrome P450 3A7 (Homo sapiens) (UniProt P24462); experiment: LTEA_HepaRG_CYP3A7: Life Technologies and Expression Analysis (LTEA) Assay for CYP3A7 using HepaRG (AID 2283492)
How it was run: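 HepaRG cells plated 48 h, then dosed in serum-free induction medium for 48 h at 8 concentrations (top 100 uM, half-log steps, 0.5% DMSO). CYP3A7 mRNA by qRT-PCR, normalised to ACTB/GAPDH/POLR2A; bidirectional fit versus DMSO.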

CYP3A5 (gene 1577) = experiment: LTEA_HepaRG_CYP3A5: Life Technologies and Expression Analysis (LTEA) Assay for CYP3A5 using HepaRG (AID 2283493)
How it was run: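 HepaRG plated 48 h, switched to serum-free induction medium, chemicals added 48 h (max 100 uM, half-log, 0.5% DMSO). RNA isolated; CYP3A5 by TaqMan qRT-PCR. Gain/loss vs DMSO.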

[7] = read-out: Fatty Acid-Binding Protein 1 (FABP1), FABP1 (gene 2168); experiment: LTEA_HepaRG_FABP1: Life Technologies and Expression Analysis (LTEA) Assay for Fatty Acid-Binding Protein 1 (FABP1) using HepaRG (AID 2283494)
How it was run: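 Differentiated human HepaRG cells were exposed in duplicate for 48 h in serum-free induction medium to 8-point half-log concentration series topping at 100 uM in 0.5% DMSO. FABP1 mRNA measured by TaqMan qRT-PCR, normalized to ACTB/GAPDH/POLR2A; bidirectional fit versus DMSO.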

[8] = read-out: Cytochrome P450 4A22 (Homo sapiens) (UniProt Q5TCH4); experiment: LTEA_HepaRG_CYP4A22: Life Technologies and Expression Analysis (LTEA) Assay for Cytochrome P450 4A22 (CYP4A22) using HepaRG (AID 2283495)
How it was run: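 qRT-PCR of CYP4A22 mRNA (Fluidigm TaqMan, normalized to three housekeeping genes) after 48 h chemical exposure of HepaRG cells; 8-point half-log series, top 100 uM, 0.5% DMSO vehicle. Bidirectional curve fitting vs DMSO baseline.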

[9] = read-out: Cytochrome P450 7A1 (Homo sapiens) (UniProt P22680); experiment: LTEA_HepaRG_CYP7A1: Life Technologies and Expression Analysis (LTEA) Assay for Cytochrome P450 7A1 (CYP7A1) using HepaRG (AID 2283496)
How it was run: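 HepaRG cells plated 48 h, then switched to serum-free induction medium and exposed in duplicate for 48 h to 8-point half-log series from 100 uM in 0.5% DMSO. CYP7A1 mRNA by qRT-PCR (TaqMan), normalized to ACTB/GAPDH/POLR2A; bidirectional fit versus DMSO.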

[10] = read-out: Glutathione S-Transferase (GSTA2), GSTA2 (gene 2939); experiment: LTEA_HepaRG_GSTA2: Life Technologies and Expression Analysis (LTEA) Assay for Glutathione S-Transferase (GSTA2) using HepaRG (AID 2283497)
How it was run: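 Human HepaRG cells, plated 48 h, then exposed in serum-free induction medium for 48 h to eight half-log concentrations up to 100 uM in 0.5% DMSO, duplicate. GSTA2 mRNA by qRT-PCR, normalized to ACTB/GAPDH/POLR2A; bidirectional fit versus DMSO.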

[11] = read-out: Glutamate-cysteine ligase catalytic (GCLC), GCLC (gene 2729); experiment: LTEA_HepaRG_GCLC: Life Technologies and Expression Analysis (LTEA) Assay for Glutamate-cysteine ligase catalytic (GCLC) using HepaRG (AID 2283498)
How it was run: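 Differentiated human HepaRG cells, plated 48 h then switched to serum-free induction medium, were exposed in duplicate for 48 h to 8 half-log concentrations topping at 100 uM in 0.5% DMSO. GCLC mRNA was quantified by qRT-PCR against ACTB, GAPDH and POLR2A.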

[12] = read-out: growth arrest and DNA damage 45 (GADD45G), GADD45G (gene 10912); experiment: LTEA_HepaRG_GADD45G: Life Technologies and Expression Analysis (LTEA) Assay for growth arrest and DNA damage 45 (GADD45G) using HepaRG (AID 2283499)
How it was run: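 Differentiated human HepaRG cells in serum-free induction medium were exposed for 48 h to 8 half-log concentrations up to 100 uM in 0.5% DMSO, in duplicate. GADD45G mRNA was measured by TaqMan qRT-PCR, normalised to ACTB, GAPDH and POLR2A, and fitted bidirectionally against DMSO.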

[13] = read-out: Glutamate-cysteine ligase regulatory (GCLM), GCLM (gene 2730); experiment: LTEA_HepaRG_GCLM: Life Technologies and Expression Analysis (LTEA) Assay for Glutamate-cysteine ligase regulatory (GCLM) using HepaRG (AID 2283500)
How it was run: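 Cells were plated, cultured 48 h, switched to serum-free induction medium, then dosed in duplicate for 48 h at eight half-log concentrations up to 100 uM. RNA was then profiled by qRT-PCR; gain or loss versus DMSO was fitted.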

[14] = read-out: Glutathione S-transferase M3 (GSTM3), GSTM3 (gene 2947); experiment: LTEA_HepaRG_GSTM3: Life Technologies and Expression Analysis (LTEA) Assay for Glutathione S-transferase M3 (GSTM3) using HepaRG (AID 2283501)
How it was run: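 Differentiated HepaRG cells in serum-free induction medium were exposed in duplicate for 48 h to 8 half-log concentrations up to 100 uM in 0.5% DMSO. GSTM3 mRNA was measured by TaqMan qRT-PCR, normalized to ACTB/GAPDH/POLR2A, and fitted bidirectionally versus DMSO.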

[15] = read-out: Heat shock 70 kDa protein 1 (HSPA1A), gene 3303; experiment: LTEA_HepaRG_HSPA1A: Life Technologies and Expression Analysis (LTEA) Assay for Heat shock 70 kDa protein 1 (HSPA1A) using HepaRG (AID 2283502)
How it was run: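 Readout is HSPA1A transcript level by microfluidic qRT-PCR, normalized to three housekeeping genes and analysed for gain or loss of signal relative to 0.5% DMSO. Human HepaRG cultures received test chemicals for 48 h at up to 100 uM.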

[16] = read-out: Hypoxia-inducible factor 1-alpha (Homo sapiens) (UniProt Q16665); experiment: LTEA_HepaRG_HIF1A: Life Technologies and Expression Analysis (LTEA) Assay for Hypoxia-inducible factor 1 (HIF1A) Trancription factor using HepaRG (AID 2283503)
How it was run: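 Differentiated HepaRG cells in serum-free induction medium exposed 48 h, in duplicate, to 8-point half-log series from 100 uM in 0.5% DMSO. HIF1A mRNA measured by TaqMan qRT-PCR, normalized to ACTB/GAPDH/POLR2A, fitted bidirectionally versus DMSO.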

[17] = read-out: 3-Hydroxy-3-Methylglutaryl-CoA Synthase 2 (HMGCS2), HMGCS2 (gene 3158); experiment: LTEA_HepaRG_HMGCS2: Life Technologies and Expression Analysis (LTEA) Assay for 3-Hydroxy-3-Methylglutaryl-CoA Synthase 2 (HMGCS2) using HepaRG (AID 2283504)
How it was run: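 Differentiated human HepaRG cells were exposed in duplicate for 48 h in serum-free induction medium to eight concentrations (top 100 uM, half-log steps, 0.5% DMSO). HMGCS2 mRNA was quantified by TaqMan qRT-PCR, normalised to ACTB, GAPDH and POLR2A, then fitted bidirectionally against DMSO.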

HGF (gene 3082) = experiment: LTEA_HepaRG_HGF: Life Technologies and Expression Analysis (LTEA) Assay for Hepatocyte Growth Facto (HGF) using HepaRG (AID 2283505)
How it was run: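 Differentiated human HepaRG cells in serum-free induction medium were exposed in duplicate for 48 h to eight concentrations (top 100 uM, half-log steps, 0.5% DMSO). HGF mRNA was quantified by qRT-PCR, normalized to ACTB, GAPDH and POLR2A.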

Measured: outcome

Sequence of Cytochrome P450 3A4 (Homo sapiens) (P08684 whole entry, looked up): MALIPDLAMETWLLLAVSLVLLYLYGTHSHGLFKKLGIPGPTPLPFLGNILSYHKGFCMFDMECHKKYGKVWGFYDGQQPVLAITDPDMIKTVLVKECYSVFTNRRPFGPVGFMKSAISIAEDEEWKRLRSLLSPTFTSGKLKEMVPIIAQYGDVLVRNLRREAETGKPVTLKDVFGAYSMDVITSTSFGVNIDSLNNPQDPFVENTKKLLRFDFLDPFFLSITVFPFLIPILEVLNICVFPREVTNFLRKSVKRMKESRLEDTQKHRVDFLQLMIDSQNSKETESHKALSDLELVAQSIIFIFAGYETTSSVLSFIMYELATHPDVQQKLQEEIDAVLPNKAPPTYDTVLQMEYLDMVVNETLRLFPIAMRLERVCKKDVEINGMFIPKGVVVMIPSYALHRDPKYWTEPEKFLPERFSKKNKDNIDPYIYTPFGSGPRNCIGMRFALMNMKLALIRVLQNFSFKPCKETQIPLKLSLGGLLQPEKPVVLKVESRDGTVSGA
Sequence of Hypoxia-inducible factor 1-alpha (Homo sapiens) (Q16665 whole entry, looked up): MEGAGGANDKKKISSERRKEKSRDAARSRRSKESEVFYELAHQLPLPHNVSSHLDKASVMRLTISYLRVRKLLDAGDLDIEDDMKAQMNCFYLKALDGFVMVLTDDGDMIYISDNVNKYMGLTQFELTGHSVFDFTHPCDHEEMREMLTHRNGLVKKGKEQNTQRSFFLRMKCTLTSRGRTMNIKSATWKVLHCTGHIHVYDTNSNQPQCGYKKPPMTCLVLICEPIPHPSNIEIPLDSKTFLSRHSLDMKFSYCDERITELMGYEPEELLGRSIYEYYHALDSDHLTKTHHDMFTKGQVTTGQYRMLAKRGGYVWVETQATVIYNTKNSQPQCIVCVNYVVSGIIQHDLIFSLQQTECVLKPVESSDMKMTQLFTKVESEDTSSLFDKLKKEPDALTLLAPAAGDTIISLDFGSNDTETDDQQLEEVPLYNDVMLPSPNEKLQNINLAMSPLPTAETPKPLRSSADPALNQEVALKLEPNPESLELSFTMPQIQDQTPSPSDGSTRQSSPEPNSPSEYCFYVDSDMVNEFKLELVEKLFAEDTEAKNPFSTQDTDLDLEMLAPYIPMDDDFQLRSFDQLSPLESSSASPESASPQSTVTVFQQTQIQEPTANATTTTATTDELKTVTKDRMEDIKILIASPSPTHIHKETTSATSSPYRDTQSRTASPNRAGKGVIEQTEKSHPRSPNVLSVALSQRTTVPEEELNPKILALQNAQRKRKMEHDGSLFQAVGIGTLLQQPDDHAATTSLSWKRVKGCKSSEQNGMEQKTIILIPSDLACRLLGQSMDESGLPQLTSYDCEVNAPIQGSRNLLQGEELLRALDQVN
Sequence of Cytochrome P450 3A7 (Homo sapiens) (P24462 whole entry, looked up): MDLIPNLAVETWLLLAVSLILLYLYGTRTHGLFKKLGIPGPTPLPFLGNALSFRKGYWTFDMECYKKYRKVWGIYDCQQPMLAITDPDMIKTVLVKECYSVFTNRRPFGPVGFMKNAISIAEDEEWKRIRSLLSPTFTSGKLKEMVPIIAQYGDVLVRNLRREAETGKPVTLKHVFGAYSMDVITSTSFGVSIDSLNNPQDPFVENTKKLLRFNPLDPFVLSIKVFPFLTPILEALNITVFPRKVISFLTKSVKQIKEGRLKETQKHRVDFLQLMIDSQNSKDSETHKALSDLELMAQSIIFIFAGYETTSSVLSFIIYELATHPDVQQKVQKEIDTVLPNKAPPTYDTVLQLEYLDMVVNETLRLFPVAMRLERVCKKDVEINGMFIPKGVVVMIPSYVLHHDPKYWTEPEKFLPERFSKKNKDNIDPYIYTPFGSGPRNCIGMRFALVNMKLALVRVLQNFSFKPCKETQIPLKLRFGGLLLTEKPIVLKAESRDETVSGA

CCC(C)=NO
inactive: all assays above
